Compound activity deposited in PubChem BioAssay by National Center for Advancing Translational Sciences (NCATS).
Rows were chosen to be rich in hits. Some 8.7% of all compounds tested hit in one or more screens of this group.
Sfp inh: blocks B. subtilis Sfp PPTase activity | AID 1490 | Q9F4F7 | Biochemical Sfp PPTase activity, qHTS | 310,000 compounds, 3.5% hits | Potency, µM, for inactives: largest response in the series, negative = inhibition, actives largely listed as inhibitors;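 further: the enzyme is Sfp with the accession as filed and its product quenches rhodamine fluorescence; 0% = enzyme reaction without inhibitor and -100% = no enzyme wells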
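Buffer: 50 mM Hepes-Na pH 7.6, 10 mM MgCl2, 0.01% Nonidet P-40, 0.01% BSA. Enzyme 15 nM, pre-exposed to compound 15 min; substrates then added and fluorescence change tracked over 30 min.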
HP1b chromo inh: HP1-beta chromodomain-methylated histone interaction inhibition; P83916; AlphaScreen HP1-beta / biotin-H3K9me3 peptide binding; Potency, µM (titrated, usually from 114 µM), for the others: at the top dose activity change, negative = inhibition, hits mostly inhibitors; 390,000 compounds, 0.56% hits; AID 540317; further: nearly all actives have a fitted effect of over 70% in size
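HP1-beta protein (50 nM final) preincubated 30 min at room temperature with biotinylated H3(1-18)K9me3 peptide (50 nM) in PBS pH 7.4, 0.01% Tween-20, then compound added for 30 min. AlphaScreen streptavidin donor/nickel chelate acceptor beads (10 ug/mL final), 30 min dark, luminescence read.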
12-LOX inh: inhibitors of human 12S-lipoxygenase ALOX12 | 580,000 compounds, 1.1% hits | P18054 | AID 1671190 | purified 12hLO, xylenol orange hydroperoxide absorbance | Potency, µM (highest dose often 108 µM), without a hit: at the top dose activity change, negative = inhibition, most hits filed as inhibitors; further: on the % scale 0 is the no-effect control and ±100 the full control effect
Target sequence (P18054 whole entry, looked up): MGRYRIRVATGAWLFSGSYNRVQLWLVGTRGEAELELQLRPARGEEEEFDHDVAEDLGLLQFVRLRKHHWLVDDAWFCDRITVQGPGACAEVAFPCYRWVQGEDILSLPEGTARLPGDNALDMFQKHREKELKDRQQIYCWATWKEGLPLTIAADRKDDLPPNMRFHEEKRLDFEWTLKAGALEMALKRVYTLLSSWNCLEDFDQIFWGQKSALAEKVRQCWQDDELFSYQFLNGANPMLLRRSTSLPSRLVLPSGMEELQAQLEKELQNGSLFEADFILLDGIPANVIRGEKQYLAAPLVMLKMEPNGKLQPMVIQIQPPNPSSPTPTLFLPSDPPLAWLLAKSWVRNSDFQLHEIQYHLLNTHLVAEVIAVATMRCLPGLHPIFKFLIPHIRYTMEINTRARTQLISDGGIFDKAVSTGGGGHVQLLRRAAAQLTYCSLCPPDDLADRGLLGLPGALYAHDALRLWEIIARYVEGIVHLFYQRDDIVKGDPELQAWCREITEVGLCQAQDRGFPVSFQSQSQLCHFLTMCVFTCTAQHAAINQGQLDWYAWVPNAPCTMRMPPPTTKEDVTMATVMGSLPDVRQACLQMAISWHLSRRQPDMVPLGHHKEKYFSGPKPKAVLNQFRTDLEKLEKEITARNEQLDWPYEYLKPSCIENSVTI
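Purified human 12hLO (150 nM final) in 25 mM Hepes, 0.01% Triton X-100, pH 7.0 was preincubated 15 min at room temperature with compound. Then 40 uM arachidonic acid was added, 30 min. Hydroperoxide was read by Fe-XO absorbance ratio 573/405 nm.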
G9a inh: inhibitors of human histone lysine methyltransferase G9a. Q96KQ7. G9a H3K9 monomethylation, AlphaScreen, 2 h. Potency, µM (series often up to 102 µM), inactives show top-dose activity, negative = inhibition, hits mostly inhibitors. 350,000 compounds, 8.8% hits. AID 504332; further: on the % scale 0 is the no-effect control and ±100 the full control effect; nearly all actives have a fitted effect of over 75% in size
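G9a (20 nM) preincubated 15 min RT with compounds, then 500 nM biotinylated H3K9 peptide and 20 uM SAM added; 2 h RT reaction. Monomethyl-H3K9 product detected by AlphaScreen with anti-H3K9me1 antibody, streptavidin donor and anti-rabbit IgG acceptor beads.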
BAZ2B block: BAZ2B (human) inhibition. Q9UIF8. AlphaScreen BAZ2B-H3K14Ac peptide displacement. Potency, µM (top dose mostly 114 µM), for the others: at the top dose activity change, negative = inhibition, actives largely listed as inhibitors. 360,000 compounds, 4.4% hits; further: on the % scale 0 is the no-effect control and ±100 the full control effect; nearly all actives have a fitted effect of over 60% in size
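Inhibition is scored as reduced AlphaScreen emission. The BAZ2B/b-H3(5-23)K14Ac complex (50 nM each) in PBS pH 7.4, 0.01% Tween-20 meets compound (up to 110 uM) for 30 min at RT before bead addition.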
JMJD2A Tudor: JMJD2A Tudor domain (human) inhibition | AlphaScreen JMJD2A-Tudor / H3K4me3 peptide binding | AID 504339 | Potency, µM (series often up to 114 µM), without a hit: at the highest dose activity change, negative = inhibition, usual class: inhibitors | O75164 | 390,000 compounds, 4.4% hits; further: on the % scale 0 is the no-effect control and ±100 the full control effect; nearly all actives have a fitted effect of over 50% in size
Active calls of the source: *; u = inconclusive; x = no result shown; ! = a repeat was not active; [ ] = another dose, or the depositor's remark. The call rests on the fitted dose curve; in most records, active means well fitted curve in the direction sought with a large enough effect; inconclusive means small, poorly fitted or top-dose-only effect, or another doubt; inactive means no such curve, though single readings can be large; an effect the other way counts as inactive or inconclusive. Potency means the concentration at half of the fitted maximal effect.

SMILES	Sfp inh	HP1b chromo inh	12-LOX inh	G9a inh	BAZ2B block	JMJD2A Tudor
Fc1ccc(-c2ncc3ccccn23)cc1	-21%	30%	-9%	-21%[0.501 µM]	-13%	-12%
CCNC(=O)Nc1ccc([C@@H](O)[C@H]2COCC(=O)N2CCOCC)cc1	x	x	39%[176 µM]	x	x	x
Cn1cccc1Cc1nnc(SCC(=O)NC2CCCC2)n1CCc1ccccc1	-6%	9%	312%	79µM*	-34%	u
Cc1cc[n+](CC(=O)c2ccc(NC(=O)c3ccccc3)cc2)c2ccccc12	-6%	13%	381%	40µM*	u	u
O=C(O)CCCn1cc(NC(=O)COc2ccccc2F)cn1	7%	28%	1%	52%	6%	79µM*!
CC(C)(C)C(=O)N1CCCC2(CN[S+](=O)([O-])c3cccnc3O2)C1 (stereo unspecified)	x	x	2%[6.33 µM]	x	x	x
Nc1nc(-c2cccs2)c(NC(=O)c2ccccc2)s1	-29%	-34%	u	7.9µM*	u	u
CCOC(=O)c1cc(CC)sc1NC(=O)Cn1nnc(-c2ccc(C)cc2)n1	x	x	-2%	x	x	x
COc1ccc(C=C2C(=O)OC(C)(C)OC2=O)cc1OC	-12%	63%	-43%	-9%[2.33 µM]	-4%	-1%
CCCCOc1ccc(C(=O)N2CCC(Cc3nc(-c4cnccn4)no3)CC2)cc1	x	x	30%	x	x	x
O=c1[nH]c(C(Cl)Cl)nc2sc3c(c12)CCN(Cc1ccccc1)C3	-11%	27%	u	8.9µM*	u	79µM*
CC(C)CC(=O)Nc1ccc(C(=O)CN2CCN(c3ccc(O)cc3)CC2)cc1	56µM*	-33%	u	5µM*	50µM*	u
O=C(CN1C(=O)/C(=C/c2ccco2)SC1=S)Nc1ccc(O)c(C(=O)O)c1	50µM*	41%	u	25µM*	45µM*	u
Cc1ccc(CN2C(=O)N/C(=C\c3ccc(N4CCOCC4)cc3)C2=O)cc1	9%	19%	6%	-2%[59 µM]	-11%	-9%
COCc1cc(=O)n2[nH]c(SC)nc2n1	13%	19%	0%	-2%[12.7 µM]	9%	-21%
COc1ccc(C/C(C)=N/NC(=S)Nc2ccc(C(C)C)cc2)cc1	-1%	22%	u	7.9µM*	-36%	7.9µM*
S=C(NCCCn1ccnc1)Nc1ccc(Cl)cc1Cl	10%	23%	-29%	-45%	50µM*	-12%
CCc1ccccc1NC(=O)c1ccc2c(O)c(S(=O)(=O)c3ccc(OC)cc3)c(=O)[nH]c2c1	23%	-8%	25%	-1%[59 µM]	-10%	20µM*
C(=NN1CCCCCC1)c1cccc2ccccc12	x	u	u	x	x	50µM*
Cc1cc(C(=O)N/N=C/c2cccn2C)no1	6%	8%	-17%	-4%[59 µM]	-29%	-9%
C(#Cc1ccccc1)C[N+]1(CC#Cc2ccccc2)CCCCC1	13%	5%	-1%	-33%	-38%	45µM*
Cc1ccc(C2CCCN2S(=O)(=O)c2ccc(C(C)(C)C)cc2)cc1 (stereo unspecified)	x	x	3%	x	x	x
S=c1[nH]c2ccc(Cc3ccc4[nH]c(=S)[nH]c4c3)cc2[nH]1	28µM*	-11%	45µM*	0.28µM*	-20%	-16%
CNc1nc(C(=O)N2CCC3(CC2)c2nc[nH]c2CCN3C)cs1	x	x	21%	x	x	x
CC1(C)Cc2c(c(N3CCOCC3)nc3sc(-c4ccc(C(=O)O)o4)c(N)c23)CO1	45µM*	-11%	u	u	u	-32%
SMILES	Sfp inh	HP1b chromo inh	12-LOX inh	G9a inh	BAZ2B block	JMJD2A Tudor
Cc1onc(-c2c(Cl)cccc2Cl)c1C(=O)N1CCSCC1	15%	-17%	u	-1%	-29%	-21%
COCCNc1nnc(SCC(=O)NC(=O)c2ccccc2)s1	x	35%	0%	50µM*	7%	-11%
Cc1ccc(C#N)c(SCc2ccccc2F)n1	-18%	264%	-7%	x	141%	208%
O=C1c2cnc(-c3ccncc3)nc2OCCN1Cc1ccc(F)cc1F	x	x	0%[176 µM]	x	x	x
CCOc1ccccc1N1CCN(Cc2ccc(OC)c(OC)c2OC)CC1	-12%	u	u	u	u	4µM*
COC(=O)Nc1cc(C(=O)c2ccc(Cl)cc2Cl)c[nH]1	-17%	-18%	x	50µM*	u	u
CN(C)C(=O)c1ccc(N=Nc2c(O)c3ccccc3[nH]c2=O)cc1	x	-13%	u	x	x	-16%
CCOc1cccc(C2C(C(=O)c3ccc(C)o3)=C(O)C(=O)N2c2nccs2)c1 (stereo unspecified)	56µM*	21%	0.63µM*	6.3µM*	u	u
Cc1cccc(-c2nc(CN3CCN(C(=O)C4CCCO4)CC3)cs2)c1 (stereo unspecified)	10%	4%	409%	71µM*	-37%	-18%
O=C(CSC12CC3CC(CC(C3)C1)C2)NC1CC1	x	x	17%	x	x	x
Cc1cccc(COc2ccccc2/C=C(\C#N)c2nc3ccccc3[nH]2)c1	x	x	-23%	x	x	x
CCCCn1c(N)c(Sc2ccccc2[N+](=O)[O-])c(=O)[nH]c1=O	12%	27%	19%	-5%[12.7 µM]	-7%	-3%
CN(C)c1ccc(C(=O)/C=C/c2cccnc2)cc1	5%	9%	-5%	-43%	u	-24%
Cc1cccc(NC(=O)CN2CCN(C(=O)NCc3ccccc3CN(C)C)CC2)c1C	x	x	3%	x	x	x
COc1ccccc1/C=N/NC(=O)C1=NNC(c2ccccc2)(c2ccccc2)C1	0%	x	x	4%[59 µM]	u	x
COc1ccc2ccccc2c1C1CC(=O)N2CN(C)CSC2=C1C#N (stereo unspecified)	7.9µM*	u	u	1.6µM*	u	28µM*
CC(C)Oc1cccc(C(=O)NC(=S)Nc2ccc3c4c(cccc24)CC3)c1	-9%	u	18µM*	u	u	u
COc1ccccc1C1CC(=O)Oc2cc3c(cc21)OCO3 (stereo unspecified)	-18%	x	x	35µM*	x	x
Cc1ncoc1C(=O)N1CCCC(c2nc(-c3cccnc3)no2)CCNC(=O)CC1 (stereo unspecified)	x	x	-6%	x	x	x
CC(C)(C)C1CCC2(CC1)NC(=O)N(CC(=O)NCCCc1ccccc1)C2=O (stereo unspecified)	x	x	0%	x	x	x
COc1ccccc1CNC(=O)[C@H](C)NC(=O)[C@@H]1Cc2ccccc2CN1	11%	69%	2%	u	-19%	-3%
Cc1ccccc1N=C1CCCc2ccccc21	x	x	-14%	x	x	x
O=C(CSc1nnc(NC(=O)C2CC(=O)N(c3ccc(F)cc3)C2)s1)NCC1CCCO1 (stereo unspecified)	-2%	26%	u	45µM*	-6%	-16%
CC(C)CC(=O)Nc1c2c(nn1-c1ccc(F)cc1)CS(=O)C2 (stereo unspecified)	9%	36%	-17%	18%[59 µM]	-11%	-9%
CCCNC(=O)C(C)Sc1nc(-c2ccco2)nc2ccccc12 (stereo unspecified)	x	x	1%	x	x	x
Cc1cccc(N=C2NC(=O)S/C2=C\c2ccco2)c1	56µM*	-21%	u	22µM*	u	40µM*
